Experimental data published in PubChem BioAssay (EPA / NIEHS).
Calls of active or inactive are those of the source. Rule for the calls, unless noted: active = hit-call score of the fitted dose curve at least 0.9, where 1 is the maximum; inconclusive = response in the unintended direction; inactive = score below 0.9.

Target: Peroxisome proliferator-activated receptor gamma (Homo sapiens) (UniProt P37231)
Assay: OT_PPARg_PPARgSRC1_1440: Odyssey Thera (OT) 24-hour Protein-Complementation Assay for Peroxisome Proliferator-activated Receptor Gamma/ SRC-1 Co-activator (AID 2283388);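 note: nuclear to cytoplasmic ratio of reconstituted Venus YFP fluorescence in fixed imaged cells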
Conditions: not given
Procedure, shortened: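 Readout: nuclear-to-cytoplasmic 488 nm fluorescence ratio, ≥350 cells per image, 8 images per well, after 24 h compound exposure of HEK293T expressing PPARg/SRC-1 split-YFP fusions. Activity fitted in positive direction against DMSO.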

Sequence of Peroxisome proliferator-activated receptor gamma (Homo sapiens) (P37231 whole entry, looked up): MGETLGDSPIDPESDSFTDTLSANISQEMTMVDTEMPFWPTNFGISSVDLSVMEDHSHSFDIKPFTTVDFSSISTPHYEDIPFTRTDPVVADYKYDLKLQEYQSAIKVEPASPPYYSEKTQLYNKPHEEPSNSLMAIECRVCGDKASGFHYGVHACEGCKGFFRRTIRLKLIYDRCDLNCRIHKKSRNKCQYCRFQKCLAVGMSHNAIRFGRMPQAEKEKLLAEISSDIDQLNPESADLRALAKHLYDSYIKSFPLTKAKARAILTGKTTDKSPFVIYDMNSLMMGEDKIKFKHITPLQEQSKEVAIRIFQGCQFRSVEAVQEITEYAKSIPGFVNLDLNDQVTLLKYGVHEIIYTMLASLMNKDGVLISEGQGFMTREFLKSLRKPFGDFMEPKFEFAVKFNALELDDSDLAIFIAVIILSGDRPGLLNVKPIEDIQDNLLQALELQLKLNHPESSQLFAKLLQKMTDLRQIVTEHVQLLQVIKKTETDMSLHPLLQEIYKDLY

| SMILES | outcome |
| --- | --- |
| O=C1CN(N=Cc2ccc([N+](=O)[O-])o2)C(=O)N1 | inactive |
| O=C(O)c1ccc2c(c1)nc(C(=O)NC1CCN(C3CC3)CC1)n2Cc1cc(-c2ccc(Cl)s2)on1 | inactive |
| CCOc1ccc2[nH]cc(C(=O)NCc3ccccc3)c(=O)c2n1 | inactive |
| CCCCCCCC/C=C\CCCCCCCC(=O)OC[C@@H](O)[C@H]1OC[C@H](O)[C@H]1O | inactive |
| Cn1cc[nH]c1=S | inactive |
| CCCCN1C(=O)[C@@H]([C@H](O)C2CCCCC2)NC(=O)C12CCN(Cc1ccc(Oc3ccc(C(=O)O)cc3)cc1)CC2 | inactive |

Read-out: not listed separately
Assay: CEETOX_H295R_OHPREG: CeeTox H295R High-throughput Steroidogenesis Assay for OH-Pregnenolone (OHPREG) (AID 2283434; active = hit-call score of the fitted dose curve at least 0.9, where 1 is the maximum; inactive = score below 0.9)
Conditions: actives raise or lower the signal
Procedure, shortened: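 H295R cells pre-stimulated 48 h with 10 uM forskolin, then exposed 48 h to chemical in 0.1% DMSO. 17alpha-hydroxypregnenolone in medium quantified by MTBE extraction and HPLC-MS/MS; bidirectional fit versus DMSO, viability checked by MTT.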

| SMILES | outcome |
| --- | --- |
| OCc1c[nH]c2ccccc12 | inactive |
| CCCCCCCCCCCCCCO | inactive |
| C[C@@H](Oc1ccc(CNC(=O)c2cccnc2Oc2ccc3c(c2)OCO3)c(F)c1)C(=O)O | inactive |
| Cc1ncc([C@@H](CCCCCCc2ccc3c(n2)NCCC3)CC(=O)O)cn1 | inactive |
| CCCCCCCC1CCC(=O)O1 (configuration not stated) | inactive |
| CCOc1ccc2[nH]cc(C(=O)NCc3ccccc3)c(=O)c2n1 | inactive |
